According to PubChem BioAssay (Tox21):
Where “and” joins values, the source holds several entries; their conditions need not be identical. Equal entries are not always repeated. Inconclusive results are not listed. A structure can be active in one record and inactive in another. Calls of active or inactive are those of the source. How the calls were made is not given here.
Potency means the concentration at half of the fitted maximal effect.

Test: qHTS assay to identify small molecule antagonists of the estrogen related receptor signaling pathway with the pleiotropic PPARgamma coactivator (PGC) from Tox21 10K library (AID 1224841); further: actives are mostly falling curves and most rising ones were filed inactive; nearly all actives have a fitted effect of over 50% in size
Conditions: PGC/ERR reporter cell line, ONE-Glo luciferase, 18 h; series mostly up to 92.4 µM
From the text: U.S. Tox21 Program National Center for Advancing Translational Sciences [NCATS] NIH Chemical Genomics Center [NCGC] U.S. Environmental Protection Agency [EPA] National Institutes of Environmental Health Sciences [NIEHS] National Toxicology Program [NTP] U.S. Food and Drug Administration [FDA] Tox21 Assay Overview: Estrogen related receptors (ERRs), the first orphan nuclear receptors discovered, play an important role in the control of cellular energy metabolism. ERRs are required for high-energy production in response to the environmental challenges. The pleiotropic PPARgamma coactivator (PGC) is a major partner of ERR and a key regulator in energy homeostasis. Together they have been implicated in the etiology of metabolic disorders such as Type 2 diabetes and metabolic syndrome. ERR-alpha was also identified as an adverse marker for breast cancer progression; ERR-alpha-positive tumors have a poor prognosis. To screen and to identify environmental compounds that perturb the ERR and PGC/ERR signaling pathways could provide valuable information for potential therapeutic or preventive measures in the treatment of metabolic disease. For identifying PGC/ERR antagonists, PGC/ERR cell line (provided by NTP) has been used to screen Tox21 10K library.
Tox21 Assay Protocol Summary: The PGC/ERR cells were dispensed at 2,000 cells/5 ul/well in 1536-well white plates using a Multidrop dispenser. After the assay plates were incubated at a 37 C/5% CO2 incubator for 6 hours, 23 nL of compounds dissolved in DMSO, positive and negative controls or DMSO only was transferred to the assay plate by a pin tool. The plates were incubated at 37 C for 18 hours. 4 ul/well of One-Glo reagent was added into the assay plates using a Flying Reagent Dispenser. After 30-minute incubation at room temperature, the luminescence intensity in the plates was measured using a ViewLux plate reader.
In the case of COc1ccc(-c2ccc3cc(C(=O)O)ccc3c2)cc1C12CC3CC(CC(C3)C1)C2, the Potency is reported as “inactive”.
With CCCCCCCCCOC(=O)c1ccc(O)cc1 the Potency was “inactive”.
In the case of Cc1oc(-c2ccccc2)nc1CCC(=O)c1ccc(CC2SC(=O)NC2=O)cc1 (stereo not given), the Potency is reported as “inactive”.
In the case of C[C@@H](NCCCc1cccc(C(F)(F)F)c1)c1cccc2ccccc12, the Potency is reported as “inactive”.
For N#CSc1ccc(N)c([N+](=O)[O-])c1, the Potency was 30.8 µM (active).
With O=C(OCC(COC(=O)c1ccccc1)(COC(=O)c1ccccc1)COC(=O)c1ccccc1)c1ccccc1 the Potency was “inactive”.
In the case of Cc1cc(=O)oc2cc(N(C)C)ccc12, the Potency is reported as “inactive”.
For COc1c(C)c2c(c(O)c1C/C=C(\C)CCC(=O)O)C(=O)OC2, the Potency was 2.66 µM (active).
For Cc1cccc2c1cc1ccc3cccc4ccc2c1c34, the Potency was “inactive”.
For CCCCC(CC)CN=C(N)NC(N)=NCCCCCCN=C(N)NC(N)=NCC(CC)CCCC (stereo not given), the Potency was 23.7 µM (active).
With CN(C)c1ccc(C2(c3ccc(N(C)C)cc3)OC(=O)c3cc(N(C)C)ccc32)cc1 the Potency was “inactive”.
In the case of O=c1[nH]sc2cc(Cl)ccc12, the Potency is reported as 0.298 µM (active).
With C=CC(=O)OCCn1c(=O)n(CCOC(=O)C=C)c(=O)n(CCOC(=O)C=C)c1=O the Potency was 15.4 µM (active).
With Clc1ccccc1C(c1ccccc1)(c1ccccc1)n1ccnc1 the Potency was 5.45 µM (active) and 9.44 µM (active).
In the case of Nc1c2ccccc2nc2ccccc12, the Potency is reported as 53.8 µM (active) and inactive.
With Cc1cc(O)c(C(C)(C)C)cc1Sc1cc(C(C)(C)C)c(O)cc1C the Potency was 21.6 µM (active).
In the case of CN(C)C(=O)C1(N2CCCCC2)CCN(CC[C@@]2(c3ccc(Cl)c(Cl)c3)CN(C(=O)c3ccccc3)CCO2)CC1, the Potency is reported as 50.9 µM (active).
In the case of CCC(C)Nc1ccc(NC(C)CC)cc1 (stereo not given), the Potency is reported as 8.8 µM (active).
In the case of CCN(CCC#N)c1ccc(N=Nc2c(Cl)cc([N+](=O)[O-])cc2Cl)cc1, the Potency is reported as “inactive”.
In the case of CN(C)[C@@H]1C(=O)C(C(N)=O)=C(O)[C@@]2(O)C(=O)C3=C(O)c4c(O)cccc4C[C@H]3C[C@@H]12, the Potency is reported as 26.6 µM (active).
For CCCCCOc1ccccc1/C(=C\SC)n1ccnc1, the Potency was 15 µM (active).
For CNCc1cc(F)ccc1Oc1ccc(Cl)c(Cl)c1, the Potency was “inactive”.
In the case of C=C(C)C(=O)OCC(O)COc1ccc(C(C)(C)c2ccc(OCC(O)COC(=O)C(=C)C)cc2)cc1 (stereo not given), the Potency is reported as 43.3 µM (active).
For COc1cc(-c2ccc(N=C=O)c(OC)c2)ccc1N=C=O, the Potency was “inactive”.
For COCCCC/C(=N\OCCN)c1ccc(C(F)(F)F)cc1, the Potency was 2.98 µM (active).
With C[C@H](CCC(=O)O)[C@H]1CC[C@H]2[C@@H]3CC[C@@H]4C[C@H](O)CC[C@]4(C)[C@H]3CC[C@]12C the Potency was 68.3 µM (active).
In the case of CC(C)(C)C(=O)OCOC(=O)[C@@H]1N2C(=O)[C@@H](NC(=O)[C@H](N)c3ccccc3)[C@H]2SC1(C)C, the Potency is reported as “inactive”.
With O=S1(=O)CC(Cl)(Cl)C(Cl)(Cl)C1 the Potency was 13.7 µM (active).
For Oc1ccc2cc(SSc3ccc4cc(O)ccc4c3)ccc2c1, the Potency was 48.6 µM (active) and 43.3 µM (active).
With NC(=O)N1C(=O)C(C(=O)c2cc(Cl)cs2)c2cc(F)c(Cl)cc21 (stereo not given) the Potency was 38.6 µM (active).
For Cc1cc(N)c(S(=O)(=O)O)cc1Cl, the Potency was “inactive”.
In the case of N=C1C=CC(=C(c2ccc(N)cc2)c2ccc(N)cc2)C=C1, the Potency is reported as 3.44 µM (active).
For Cc1cc2c(cc1C(F)(F)F)N(C(=O)Nc1ccc(Oc3cccnc3C)nc1)CC2, the Potency was 7.81 µM (active).
In the case of CCCCCCCCCCCCCCCCCC[N+](C)(C)Cc1ccccc1, the Potency is reported as 30.9 µM (active).
With O=C(O)c1ccc(Cl)c(Cl)c1 the Potency was “inactive”.
For O=c1[nH]cnc2nc[nH]c12, the Potency was “inactive”.
For CC(C)CCCCCCCCCCCCCCC(=O)O, the Potency was “inactive”.
In the case of O=C1c2ccccc2Cc2ccccc21, the Potency is reported as “inactive”.
In the case of Clc1ccc2nsnc2c1NC1=NCCN1, the Potency is reported as “inactive”.
In the case of Cc1cc(CCN2CCN(c3nsc4ccccc34)CC2)cc2c1NC(=O)CC2(C)C, the Potency is reported as 7.7 µM (active).
